# According to PubChem BioAssay AID602358 (National Center for Advancing Translational Sciences (NCATS), 2012):
# Results filed as inconclusive are left out. Activity calls are given as the source filed them. Calls come from the whole dose curve; as a rule, active = well fitted inhibition curve with a large enough effect; inconclusive = small, poorly fitted or top-dose-only effect; inactive = flat fitted curve, though single readings scatter.
# Molecular target: Luciferin 4-monooxygenase (Photinus pyralis) (UniProt P08659)
# Experiment: FLuc inhibitory activity for the follow-up compounds in a biochemical assay with Km concentrations of substrate and 500microM CoASH
# Conditions: purified FLuc, Km substrates + 500 uM CoASH, luminescence; series mostly up to 57.5 µM; activity change, negative = inhibition: at the top concentration
# Source text: NCGC Assay Overview: Firefly (Photinus pyralis) luciferase is one of the most commonly used transcriptional reporters. It is considered one of the more dynamically responsive reporters - that is, responsive to changes in reporter transcription - as it requires no post-translational modifications and is enzymatically active directly after protein synthesis (Wood, 1998). With no endogenous expression in mammalian cells and without the requirement of external excitation, it offers very little background signal, thus generally providing excellent signal to background for most assays. Previous profiling work to determine the prevalence of compounds that affect FLuc enzymatic activity (PubChem AID 411) identified that ~3% of the MLSMR library (then at ~72K) inhibited FLuc. […] Of the compounds identified in this profile that inhibited FLuc, 151 compounds were selected for further analysis, in an effort to better understand their mode of inhibiting FLuc. The assay described here was to determine the activity of the compounds in an FLuc assay that contained KM concentrations of substrates and 500uM CoASH.
# NCGC Assay Protocol Summary: Reagents: 50mM Tris acetate, pH 7.5; 10mM Mg acetate; 10uM D-luciferin (Sigma #L9504); 10uM ATP; 0.01% Tween-20; 0.05% BSA; 10nM P. pyralis luciferase (Sigma #L9506); 500 uM CoASH Control compounds used were two known firefly luciferase inhibitors (3-(5-(3-chlorophenyl)-1,2,4-oxadiazol-3-yl)benzoic acid and 5-(2-fluorophenyl)-3-phenyl-1,2,4-oxadiazole), and DMSO. Three microliters containing firefly luciferase substrates in buffer (final concentrations: 50mM Tris acetate, pH 7.5, 10mM Mg acetate, 0.01% Tween-20, 0.05% BSA, 10uM D-luciferin, 10uM ATP, and 500 uM CoASH) are dispensed into each well of a Greiner white, solid-bottom 1536-well format plate using a flying reagent dispenser (FRD). These assay plates were then treated with 23nL of compound or DMSO using a Kalypsys pin tool, which allows for delivery of a 12-point intraplate titration of each compound to the assay plate (quantitative HTS), with a final compound concentrations ranging from approximately ~60uM to 0.3nM. One microliter of firefly luciferase in 500mM Tris-acetate buffer was then delivered by FRD to each well for a final enzyme concentration of 10nM. Luciferase activity was then measured using a ViewLux CCD imager (PerkinElmer), with an average exposure time of 2-30 seconds (2X binning, medium/high gain).
# Chain of Luciferin 4-monooxygenase (Photinus pyralis) (P08659 whole entry, looked up): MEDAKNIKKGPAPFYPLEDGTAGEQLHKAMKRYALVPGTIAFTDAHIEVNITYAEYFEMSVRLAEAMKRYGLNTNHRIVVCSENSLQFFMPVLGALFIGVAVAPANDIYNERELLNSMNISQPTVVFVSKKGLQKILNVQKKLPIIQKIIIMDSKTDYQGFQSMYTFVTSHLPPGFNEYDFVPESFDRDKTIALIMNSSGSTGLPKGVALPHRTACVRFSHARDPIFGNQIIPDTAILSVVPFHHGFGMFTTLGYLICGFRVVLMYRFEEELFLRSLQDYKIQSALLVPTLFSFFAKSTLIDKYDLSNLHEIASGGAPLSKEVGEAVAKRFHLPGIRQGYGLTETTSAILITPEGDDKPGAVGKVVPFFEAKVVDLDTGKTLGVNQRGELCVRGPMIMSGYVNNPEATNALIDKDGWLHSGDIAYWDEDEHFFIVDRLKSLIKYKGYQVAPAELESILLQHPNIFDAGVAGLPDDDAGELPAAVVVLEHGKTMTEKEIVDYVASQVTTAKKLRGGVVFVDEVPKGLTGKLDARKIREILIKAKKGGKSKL
SMILES,Potency,"activity change, negative = inhibition"
CCn1c(C)nc2cc(-c3nc4n(n3)Cc3ccccc3-4)ccc21,0.0146 µM (active),–
O=C(Nc1ccccc1C(=O)Nc1ccccc1C(=O)O)c1ccccc1,10.3 µM (active),–
Cc1ccccc1C(=O)Nc1cccc(C(=O)Nc2ccccc2C(=O)O)c1,16.3 µM (active),–
O=C(Cc1ccccc1)Nc1ccccc1C(=O)Nc1ccc(C(=O)O)cc1,–,-13.8% (inactive)
O=C(O)c1ccc(NC(=O)c2cccc(NC(=O)c3cccs3)c2)cc1,5.8 µM (active),–
O=C(Nc1ccccc1C(=O)O)c1ccc(NC(=O)C2CC2)cc1,0.73 µM (active),–
COc1ccccc1C(=O)Nc1ccc(C(=O)O)cc1,–,-27.9% (inactive)
COc1ccc(-c2nc3ccccc3s2)cc1NC(=O)c1ccc(F)cc1,–,-19.4% (inactive)
Nc1ccc2nc(-c3ccc(O)cc3)sc2c1,0.146 µM (active),–
Cc1ccc(C(=O)Nc2cccc(C(=O)O)c2)cc1,3.66 µM (active),–
O=C(Nc1ccccc1C(=O)O)c1cccc(NC(=O)c2ccco2)c1,6.51 µM (active),–
COc1ccc2nc(NC(=O)c3ccco3)sc2c1,0.291 µM (active),–
CN(C)c1cccc(C(=O)Nc2ccc(-c3nc4ccccc4s3)cc2)c1,1.46 µM (active),–
COc1ccc2nc(NC(=O)c3ccc(S(=O)(=O)N4CCCC(C)C4)cc3)sc2c1 (stereo not given),–,-6.31% (inactive)
COc1c(C)cccc1C(=O)Nc1ccc(-c2nc3ccccc3s2)c(Cl)c1,–,-16.4% (inactive)
O=C(Nc1ccccc1C(=O)O)c1ccc(Cl)c(S(=O)(=O)N2CCOCC2)c1,5.8 µM (active),–
O=C(O)c1cccc(NC(=O)c2ccc(Cl)c(S(=O)(=O)N3CCCCCC3)c2)c1,2.91 µM (active),–
CC(=O)Nc1cccc(-c2nc3ccccc3s2)c1C,13 µM (active),–
CCCC(=O)Nc1nc2ccc(OCC)cc2s1,10.3 µM (active),–
O=C(Nc1ccccc1C(=O)O)c1cccc(S(=O)(=O)N2CCCC2)c1,18.3 µM (active),–

SMILES,Potency,"activity change, negative = inhibition"
COc1ccc2nc(NC(=O)c3cccs3)sc2c1,13 µM (active),–
COc1ccc(-c2cccc(C(=O)Nc3cccc(C(=O)O)c3)c2)cc1,13 µM (active),–
COc1ccc(C(=O)Nc2ccccc2C(=O)Nc2ccc(C(=O)O)cc2)cc1,0.517 µM (active),–
Cc1c(NC(=O)C(C)(C)C)cccc1-c1nc2ccccc2s1,1.46 µM (active),–
COc1ccc2nc(NC(=O)CCc3ccc(OC)c(OC)c3)sc2c1,–,-17.3% (inactive)
CC(=O)Nc1cccc(C(=O)Nc2ccccc2C(=O)O)c1,20.6 µM (active),–
CC(C)Oc1ccc(C(=O)Nc2ccc(-c3nc4ccccc4s3)cc2)cc1,–,-11.1% (inactive)
Cc1ccc(S(=O)(=O)N2CCN(C(=O)c3ccccc3-c3nc4ccccc4s3)CC2)c(C)c1,–,-6.32% (inactive)
Cc1ccc(S(=O)(=O)N2CCOCC2)cc1C(=O)Nc1ccccc1C(=O)O,–,-24.6% (inactive)
COc1ccc2nc(NC(=O)c3ccc(NS(=O)(=O)c4cccs4)cc3)sc2c1,2.59 µM (active),–
O=C(Nc1ccc(-c2nc3ccccc3s2)cc1)C1=COCCO1,0.0259 µM (active),–
O=C(Nc1ccccc1-c1nc2ccccc2s1)c1cccnc1,–,-9.13% (inactive)
Nc1ccc(C(=O)Nc2ccccc2C(=O)O)cc1,3.26 µM (active),–
Cc1ccc2sc(-c3ccc(N)cc3)nc2c1,0.0411 µM (active),–
COc1ccc2nc(NC(=O)Cc3cccs3)sc2c1,5.8 µM (active),–
CC(C)c1ccc(-c2nc3ccccc3s2)cc1,0.013 µM (active),–
O=C(O)c1cccc(NC(=O)c2ccc(COc3ccc(Cl)cc3)cc2)c1,18.3 µM (active),–
CC(=O)Oc1ccc(C(=O)Nc2ccccc2C(=O)Nc2cccc(C(=O)O)c2)cc1,2.59 µM (active),–
CN=c1scc(-c2ccccc2F)n1/N=C/c1ccc[nH]1,0.0163 µM (active),–
COc1ccc2nc(NC(=O)c3ccc4ncsc4c3)sc2c1,0.651 µM (active),–
